{"source": "paper PMC8384837", "about": "“Expanding the binding specificity for RNA recognition by a PUF domain”"}
{"biological_target": "PUM1 PUF domain R4-PHL (Homo sapiens, UniProt Q14671 828-1176, N971P;Q975L)", "test": "yeast three-hybrid, YBZ-1, SC-Leu-His + 0.5 mM 3-AT, 4 days", "details": "tags: N-Gal4 AD-HA kept; label: inside an RPR1-promoter hybrid RNA with tandem MS2 sites; ssRNA", "method_in_brief": "(§1)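 Repeat regions from input (SC-Leu) and selection (SC-Leu-His + 0.5 mM 3-AT) plates were PCR-amplified and Illumina-sequenced after four days of growth. The cells were strain YBZ-1 with a LexA–MS2 coat fusion and a HIS3 reporter, co-expressing Pumilio-1 PUF domain libraries and matching RNA elements from a centromeric plasmid. The interaction score is the log change in variant frequency from input to selection, taken in log2 with a pseudocount of 1 for absent variants.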"}
{"sequence": "GGCUAGAACUAGUGGAUCCCCCGGCGCCCGGCGGCUCGAGCCCGGGUAAGUGUACAUAGUCUGCAUGCCGCCGGGCGCCAUGCCUGCAGGUCGACUCUAGAAAACAUG", "binding signal": "3.73 log2 enrichment (interaction score)"}
{"sequence": "GGCUAGAACUAGUGGAUCCCCCGGCGCCCGGCGGCUCGAGCCCGGGUAAGUGUAUAUAGUCUGCAUGCCGCCGGGCGCCAUGCCUGCAGGUCGACUCUAGAAAACAUG", "binding signal": "5.92 log2 enrichment (interaction score)"}
{"sequence": "GGCUAGAACUAGUGGAUCCCCCGGCGCCCGGCGGCUCGAGCCCGGGUAAGUGUAAAUAGUCUGCAUGCCGCCGGGCGCCAUGCCUGCAGGUCGACUCUAGAAAACAUG", "binding signal": "5.53 log2 enrichment (interaction score)"}
{"biological_target": "PUM1 PUF domain R1-RTV (Homo sapiens, UniProt Q14671 828-1176, S863R;R864T;Q867V)", "test": "yeast three-hybrid, YBZ-1, SC-Leu-His + 0.5 mM 3-AT, 4 days", "details": "tags: N-Gal4 AD-HA kept; label: inside an RPR1-promoter hybrid RNA with tandem MS2 sites; ssRNA", "method_in_brief": "as §1"}
{"sequence": "GGCUAGAACUAGUGGAUCCCCCGGCGCCCGGCGGCUCGAGCCCGGGUAAGUGUAAAUGGUCUGCAUGCCGCCGGGCGCCAUGCCUGCAGGUCGACUCUAGAAAACAUG", "binding signal": "2.39 log2 enrichment (interaction score)"}
{"sequence": "GGCUAGAACUAGUGGAUCCCCCGGCGCCCGGCGGCUCGAGCCCGGGUAAGUGUAAAUUGUCUGCAUGCCGCCGGGCGCCAUGCCUGCAGGUCGACUCUAGAAAACAUG", "binding signal": "3.33 log2 enrichment (interaction score)"}
{"sequence": "GGCUAGAACUAGUGGAUCCCCCGGCGCCCGGCGGCUCGAGCCCGGGUAAGUGUAAAUCGUCUGCAUGCCGCCGGGCGCCAUGCCUGCAGGUCGACUCUAGAAAACAUG", "binding signal": "4.19 log2 enrichment (interaction score)"}
